Source: PubChem BioAssay AID902 (National Center for Advancing Translational Sciences (NCATS), 2007)
The campaign covered roughly 130,000 compounds. About 1,900 (1.5%) were called active. About 5% were inconclusive and are not listed. The call rests on the fitted dose curve; in most records, active means well fitted cell-killing curve with a large enough effect; inconclusive means small, poorly fitted or top-dose-only effect; inactive means no such curve, though single readings can be large or run the other way. Shown is part of a subset that was picked to be rich in actives. Entries that show only a call come without a potency.
Potency means the concentration at half of the fitted maximal effect.

Experiment: qHTS Screen for Compounds that Selectively Target Cancer Cells with p53 Mutations: Cytotoxicity of p53ts Cells at the Nonpermissive Temperature; further: nearly all actives have a fitted effect of over 55% in size
Conditions: H1299-p53A138V viability at 39C, ATP luminescence, 24 h; series mostly up to 46.1 µM
With `O=C(CCS(=O)(=O)c1ccccc1)N(Cc1cccnc1)c1nc2c(F)cccc2s1` the Potency was 31.6 µM (active).
For `Cc1ccc(N(CC(=O)NCc2ccc(Cl)cc2)S(=O)(=O)N(C)C)cc1`, the Potency was “inactive”.
In the case of `CCN(CC)C(=O)CSc1ncnc2c1cnn2-c1ccccc1`, the Potency was “inactive”.
For `Cc1ccc(CCNC(=O)c2ccc3c(c2)N(Cc2cc(C)ccc2C)C(=O)c2ccccc2S3=O)cc1` (stereo not given), the Potency was “inactive”.
For `O=C(COc1ccccc1)NCCc1nc2ccccc2[nH]1`, the Potency was “inactive”.
With `CC(C)c1ccc(NC(=O)c2ccc(Cn3nc(N4CCN(c5ccccc5)CC4)ccc3=O)o2)cc1` the Potency was “inactive”.
For `CCCN(CCC)C(=O)Cn1c(=O)n(-c2ccc(Cl)cc2)c(=O)c2c3c(sc21)CCCCC3`, the Potency was “inactive”.
For `Cc1ccccc1-c1nc(CS(=O)(=O)CC(=O)NC(C)c2ccccc2)c(C)o1` (stereo not given), the Potency was “inactive”.
For `N#C/C(=C(/O)COC(=O)COc1ccc(Cl)cc1)c1nc2ccccc2[nH]1`, the Potency was 20 µM (active).
With `Cc1ccc(CNC(=O)CN2CCN(Cc3ccc(Cl)cc3)C2=O)cc1` the Potency was “inactive”.
For `COc1ccccc1Nc1cc(C(=O)NCCCN(C)C2CCCCC2)c2ccccc2n1`, the Potency was 10 µM (active).
For `CCCS(=O)(=O)c1c(Nc2ccccc2C)sc(C(=O)c2ccccc2)c1N`, the Potency was “inactive”.
With `C=CCn1c(C)cc(C(=O)CN2C(=O)c3ccccc3C2=O)c1C` the Potency was 12.6 µM (active).
In the case of `Cc1c(C(=O)N2CC(C)OC(C)C2)sc2nc(-c3ccccc3)cn12` (stereo not given), the Potency was “inactive”.
In the case of `O=C(CCOc1ccccc1)N(Cc1cccnc1)c1nc2ccc(Cl)cc2s1`, the Potency was “inactive”.
For `COc1ccc(Cn2c(=O)c3oc4ccccc4c3n(CC(=O)Nc3ccc(F)cc3F)c2=O)cc1`, the Potency was “inactive”.
In the case of `COC(=O)Cc1nc2ccccc2[nH]1`, the Potency was “inactive”.
With `CNC(=O)CN1C(=O)c2cccnc2Sc2ccccc21` the Potency was “inactive”.
In the case of `CC1=C(c2ccc(C)cc2)S(=O)(=O)NC1=NCCCN1CCN(c2cc(C)ccc2C)CC1`, the Potency was “inactive”.
In the case of `CCOc1ccc(N(Cc2ccccc2)C(=O)c2nc(SCC)ncc2Cl)cc1`, the Potency was “inactive”.
For `CNC(=O)CN1C(=O)c2ccccc2S1(=O)=O`, the Potency was “inactive”.
With `CN(C)CCCn1c(-c2ccc(Cl)cc2)csc1=Nc1ccccc1` the Potency was “inactive”.
For `Cc1cccc(CSc2nc3ccncc3n2CC(=O)N(C)C2CCCCC2)c1`, the Potency was “inactive”.
For `c1ccc(-n2ncc3c2ncn2c(C4CCCCC4)nnc32)cc1`, the Potency was “inactive”.
In the case of `O=C(/C=C/c1cn(CC(O)CN2CCc3ccccc32)c2ccccc12)c1ccc(Br)cc1` (stereo not given), the Potency was “inactive”.
With `CCOc1ccc(-n2c(C)nc3c(cnn3-c3ccc(C)cc3)c2=O)cc1` the Potency was “inactive”.
With `Cn1c(=O)c(C(=O)Nc2ncccn2)c(O)c2ccccc21` the Potency was 12.6 µM (active).
In the case of `COc1ccc(-n2ncc3c(N4CCCc5ccccc54)ncnc32)cc1`, the Potency was 10 µM (active).
For `Cc1ccc2cc3cc(C(=O)N4CCCCCC4)oc3nc2c1`, the Potency was 15.8 µM (active).
In the case of `CC1=C(C(=O)N2CCN(c3cccc(C(F)(F)F)c3)CC2)C2(CCCCC2)OC1=O`, the Potency was “inactive”.
For `CCCOc1ccc(C2c3c(-c4ccccc4O)n[nH]c3C(=O)N2Cc2cccnc2)cc1` (stereo not given), the Potency was 12.6 µM (active).
In the case of `COc1ccc(CCN(C)CCN2C(=O)c3ccccc3C2=O)cc1OC`, the Potency was “inactive”.
In the case of `COc1ccc(OCCn2cc(C(=O)C3CCCCC3)c3ccccc32)cc1`, the Potency was “inactive”.
For `Cc1cc(C(=O)COC(=O)CCCN2C(=O)c3ccccc3C2=O)c(C)n1C`, the Potency was “inactive”.
In the case of `COC(=O)c1sc(NC(=O)c2ccc(OC)cc2OC)nc1C`, the Potency was 0.316 µM (active).
For `Cc1cccc(N2CCN(C(=O)c3ccc4c(c3)CCN4S(=O)(=O)c3ccccc3)CC2)c1C`, the Potency was “inactive”.
With `CC1CCc2noc(NC(=O)c3ccc([N+](=O)[O-])cc3)c2C1` (stereo not given) the Potency was “inactive”.
With `CCCCOc1ccc(C(=O)N2CC(=O)Nc3ccc(Br)cc3C2c2ccc(F)cc2)cc1` (stereo not given) the Potency was “inactive”.
In the case of `COc1ccc(S(=O)(=O)c2c(Nc3ccc(C)cc3)sc(C(=O)c3ccc(C)cc3)c2N)cc1`, the Potency was “inactive”.
For `CC(C)CC(=O)NCC(c1ccc2c(c1)OCO2)N1CCN(c2ccc(F)cc2)CC1` (stereo not given), the Potency was “inactive”.
In the case of `Cc1oc(C)c2c(=O)cc(-c3ccc4c(c3)OCO4)cc(OC(=O)c3ccc(Cl)cc3)c12`, the Potency was “inactive”.
With `CCc1nn(CC(=O)Nc2cccc(C)c2C)c(=O)c2cc3sccc3n12` the Potency was “inactive”.
For `CC(C)S(=O)(=O)c1oc(-c2ccc(F)cc2)nc1S(=O)(=O)c1ccc(F)cc1`, the Potency was 3.16 µM (active).
In the case of `CCC(CC)c1nn2cc(-c3ccccc3)nc2s1`, the Potency was 6.31 µM (active).
For `CCCN(C(=O)Cn1cc(S(=O)(=O)N2CCN(c3ccccc3F)CC2)c2ccccc2c1=O)c1cccc(C)c1`, the Potency was “inactive”.
With `CCCc1[nH]nc2c1C(c1ccc(Br)s1)C(C#N)=C(N)O2` (stereo not given) the Potency was “inactive”.
In the case of `COc1ccc(CCN2C(=O)c3[nH]nc(-c4ccccc4O)c3C2c2ccc(C)cc2)cc1OC` (stereo not given), the Potency was “inactive”.
In the case of `COc1ccccc1C(=O)Nc1c(C(=O)N(C)Cc2ccccc2)sc2nc(C)c(Cl)c(C)c12`, the Potency was “inactive”.
For `CCC1(C)CC(=O)c2c(ccc3oc(C(=O)Nc4ccc(C(C)=O)cc4)c(C)c23)O1` (stereo not given), the Potency was “inactive”.
With `COC(=O)c1ccc2c(=O)n(CC3CCCO3)c(=S)[nH]c2c1` (stereo not given) the Potency was “inactive”.
For `O=C(Cc1ccccc1)Nc1sc2c(c1C(=O)Nc1ccc(Br)cc1)CCC2`, the Potency was “inactive”.
With `CCc1cccc(NC(=O)Cn2nc(CC)n3c(cc4cc(C)ccc43)c2=O)c1` the Potency was 25.1 µM (active).
In the case of `Fc1ccc2nc(N3CCCCC3)sc2c1`, the Potency was “inactive”.
For `Cc1c(NC(=O)Cc2ccccc2)cccc1-c1nc2cccnc2s1`, the Potency was “inactive”.
In the case of `CCOc1ccc(OCC)c(NS(=O)(=O)c2ccc3[nH]c(=O)ccc3c2)c1`, the Potency was “inactive”.
With `COC(=O)c1ccc(C2C(C(=O)Nc3ccccc3)=C(C)Nc3nc4ccccc4n32)cc1` (stereo not given) the Potency was 12.6 µM (active).
In the case of `O=C(CN1CCCCCC1)N1c2ccccc2Sc2ccc(C(F)(F)F)cc21`, the Potency was “inactive”.
With `COc1cc(CNCCSc2nnnn2C)ccc1OCc1ccc(Cl)cc1Cl` the Potency was 25.1 µM (active).
With `Cc1ccsc1C(=O)OCC(=O)c1cc2ccccc2o1` the Potency was “inactive”.
For `COc1ccc2cc(CNc3ccc(OC)c(OC)c3)c(=O)n(CC(=O)Nc3ccccc3F)c2c1`, the Potency was “inactive”.
In the case of `CCOc1ccc(NC(=O)c2c(NC(=O)Cc3ccccc3)sc3c2CCCCC3)cc1`, the Potency was 10 µM (active).
In the case of `Cc1ccc(O)c(NC(=O)c2cc(-c3ccc(F)cc3)no2)c1`, the Potency was “inactive”.
For `Cc1ccc(C)c2sc(NC(=O)c3ccc(S(=O)(=O)N4CCCC4)cc3)nc12`, the Potency was “inactive”.
With `COc1ccccc1N1CCN(C(=O)CN(Cc2ccc(Cl)cc2)S(C)(=O)=O)CC1` the Potency was “inactive”.
With `COc1ccccc1C(=O)Nc1c(C(=O)Nc2ccc(C)cc2)oc2ccccc12` the Potency was “inactive”.
With `CCC(=O)Nc1cccc(C(=O)OCc2cc(=O)n3nc(CC)sc3n2)c1` the Potency was “inactive”.
For `c1ccc(Nc2nc(-c3ccncc3)cs2)nc1`, the Potency was “inactive”.
In the case of `CC(C)c1ccc(-c2nn[nH]n2)cc1`, the Potency was 12.6 µM (active).
For `COc1ccc(CNC(=O)CSc2n[nH]c(-c3ccc(F)cc3)n2)cc1`, the Potency was “inactive”.
In the case of `Cc1ccc2c(c1)N(C(=O)CCC(=O)NCc1ccccc1F)CC(C)O2` (stereo not given), the Potency was “inactive”.
With `CCCc1nnc(NC(=O)c2cc(OC)cc(OC)c2)s1` the Potency was “inactive”.
With `Clc1ccccc1CSc1nncn2c1cc1occc12` the Potency was “inactive”.
With `Cc1oc2ccc(O)c(CN3CCOCC3)c2c1C(=O)Nc1cccc(Cl)c1C` the Potency was “inactive”.
With `C=CC(=O)c1ccc2ccccc2c1` the Potency was 10 µM (active).
For `N#Cc1cccc(-c2ccc3ncnc(NCc4cccs4)c3c2)c1`, the Potency was 12.6 µM (active).
For `COc1ccc(N2CCN(C3=NS(=O)(=O)C(c4cccc(Br)c4)=C3C)CC2)cc1`, the Potency was “inactive”.
With `O=C(NCc1ccccc1)c1cc(-c2cccc(Cl)c2)on1` the Potency was “inactive”.
For `CCOc1ccc(C(=O)/C=C/c2cn(CC(O)CN3CCCCCC3)c3ccccc23)cc1` (stereo not given), the Potency was 10 µM (active).
For `COc1ccc(CNC(=O)c2ccc3c(O)c(S(=O)(=O)c4ccccc4)c(=O)[nH]c3c2)cc1`, the Potency was “inactive”.
For `CC(=O)N1CCCc2cc(S(=O)(=O)N3CCC(C(=O)NCc4ccc(F)cc4)CC3)ccc21`, the Potency was “inactive”.
In the case of `Cc1ccc(C)c(N2CCN(c3ccc4cc(S(=O)(=O)N5CCC(C)CC5)ccc4n3)CC2)c1`, the Potency was “inactive”.
With `COc1ccc(-n2cnc3cc(C(=O)NC4CCCC4)ccc32)cc1` the Potency was “inactive”.
In the case of `Cc1ccc(C(=O)Nc2ccc3[nH]c(=O)c(=O)[nH]c3c2)cc1`, the Potency was “inactive”.
In the case of `COc1ccc(C)cc1NC(=O)CCc1c(C)nn(-c2ccc(N3CCOCC3)nn2)c1C`, the Potency was “inactive”.
In the case of `O=C(/C=C/c1ccccc1)N1CCN(Cc2cc(=O)n3nc(-c4ccccc4F)sc3n2)CC1`, the Potency was “inactive”.
With `CCOc1ccc(NC(=O)c2c(NCc3cccc(OC)c3OC)sc3c2CCC3)cc1` the Potency was “inactive”.
For `CCc1ccc(NC(=O)C2CCCN2S(=O)(=O)c2ccc3nc(-c4ccccc4)[nH]c3c2)cc1` (stereo not given), the Potency was “inactive”.
For `CCOc1ccc(-c2cc3nc(C4CCN(C(=O)OC(C)(C)C)CC4)c(C(=O)Nc4cccc(CC)c4)cn3n2)cc1`, the Potency was “inactive”.
For `COc1ccc(Br)cc1CNC(=O)c1cc(=O)[nH]c2ccc(S(=O)(=O)N3CCCC3)cc12`, the Potency was “inactive”.
With `COc1ccc(-c2noc(CSc3nnc(-c4ccccc4)n3-c3ccc(F)cc3)n2)c(OC)c1` the Potency was “inactive”.
For `Cn1c(=O)c2c(-c3ccccc3Br)n(Cc3ccccc3)cc2n(C)c1=O`, the Potency was “inactive”.
For `Cc1ccccc1NC(=O)CNc1ccccc1N1CCCCC1`, the Potency was “inactive”.
For `Cc1ccc(O)c(NC(=O)CCS(=O)(=O)c2nc(-c3ccc4c(c3)OCO4)cc(C(F)(F)F)n2)c1`, the Potency was 3.16 µM (active).
For `COc1ccc(Cl)cc1NC(=O)CCC(=O)c1ccc(C)cc1`, the Potency was “inactive”.
In the case of `Cc1ccc(C(=O)N2CCCCCC2)cc1Br`, the Potency was “inactive”.
With `Cc1ccnc(NC(=O)c2ccc(NC(=O)c3ccco3)cc2)c1` the Potency was “inactive”.
For `Cc1ccc(C(=O)Nc2ccc(OCc3cc(=O)n4c5c(sc4n3)CCCC5)cc2)cc1`, the Potency was “inactive”.
For `CCS(=O)(=O)c1ncc(N(Cc2ccc(F)cc2)Cc2ccco2)c(C(=O)Nc2cc(C)ccc2C)n1`, the Potency was “inactive”.
For `CCC1CCCCN1S(=O)(=O)c1ccc(NC(=O)c2cc(=O)c3ccccc3o2)cc1` (stereo not given), the Potency was “inactive”.
In the case of `CCCCC(C(=O)OCC(=O)c1ccc(OC)cc1)N1C(=O)c2ccccc2C1=O` (stereo not given), the Potency was “inactive”.
